PI5P4K alpha inh = blocks human PI5P4K alpha kinase activity. max response, %. 330,000 compounds, 1.2% hits. PI5P4Kalpha enzyme, ADP-Glo luminescence, 60 min; hits give low values. AID 652105; active means max response of -50% or lower; inconclusive means between -30% and -50%; inactive means -30% or higher; further: value at the top dose of about 77 µM; on the % scale 0 is the no-effect control and ±100 the full control effect
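Reactions run in 0.038 M HEPES pH 7.4, 0.28 mM EGTA, 0.1% CHAPS and 5% DMSO, with PI5P4Kalpha, substrate, compound and 5 microM ATP final, one hour at room temperature. Readout is ADP-Glo luminescence.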
JMJD2A Tudor inh = inhibitors of human JMJD2A Tudor domain; O75164; AlphaScreen JMJD2A-Tudor / H3K4me3 peptide binding; Potency, µM (highest dose often 114 µM), for the others: at the top dose activity change, negative = inhibition, most hits filed as inhibitors; 390,000 compounds, 4.4% hits; further: potency means the concentration at half of the fitted maximal effect; on the % scale 0 is the no-effect control and ±100 the full control effect; nearly all actives have a fitted effect of over 50% in size
BAZ2B inh = BAZ2B (human) inhibition | AID 504333 | Potency, µM (top dose mostly 114 µM), for the others: top-dose activity change, negative = inhibition, most hits filed as inhibitors | 360,000 compounds, 4.4% hits | AlphaScreen BAZ2B-H3K14Ac peptide displacement | Q9UIF8; further: potency means the concentration at half of the fitted maximal effect; on the % scale 0 is the no-effect control and ±100 the full control effect; nearly all actives have a fitted effect of over 60% in size
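Compounds, titrated to a top concentration of 110 uM, were incubated 30 min at room temperature with preformed BAZ2B/acetyl-K14 H3 peptide complex (50 nM each). Proximity signal was measured by AlphaScreen after 20 min with beads.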
HP1b chromo inh = HP1-beta chromodomain-methylated histone interaction inhibition; P83916; AlphaScreen HP1-beta / biotin-H3K9me3 peptide binding; Potency, µM (titrated, usually from 114 µM), without a hit: at the top dose activity change, negative = inhibition, most hits filed as inhibitors; 390,000 compounds, 0.56% hits; further: potency means the concentration at half of the fitted maximal effect; nearly all actives have a fitted effect of over 70% in size
Target sequence (P83916 whole entry, looked up): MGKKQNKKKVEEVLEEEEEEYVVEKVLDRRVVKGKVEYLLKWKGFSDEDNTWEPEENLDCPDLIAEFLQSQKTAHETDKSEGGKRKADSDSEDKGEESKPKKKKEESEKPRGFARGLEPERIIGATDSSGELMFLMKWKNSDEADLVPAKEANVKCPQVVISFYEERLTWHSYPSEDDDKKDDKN
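Compound inhibition of the preformed complex between 50 nM HP1-beta and 50 nM biotinylated H3K9me3 peptide was read by AlphaScreen. Buffer was PBS pH 7.4 with 0.01% Tween-20. Incubations ran 30 min at room temperature, with 10 ug/mL donor/acceptor beads.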
PLK1 PBD block = inhibitors of human PLK1 polo-box domain binding | AID 720504 | 360,000 compounds, 2.8% hits | P53350 | Plk1 PBD binding of FITC phosphopeptide, fluorescence polarization | Potency, µM, for inactives: max response, negative = inhibition, actives largely listed as inhibitors; further: potency means the concentration at half of the fitted maximal effect; series mostly up to about 57 µM; on the % scale 0 is the no-effect control and ±100 the full control effect; nearly all actives have a fitted effect of over 65% in size
G9a block = G9a (human) methyltransferase inhibition. Q96KQ7. G9a H3K9 monomethylation, AlphaScreen, 2 h. Potency, µM (top dose mostly 102 µM), without a hit: at the top dose activity, negative = inhibition, usual class: inhibitors. 350,000 compounds, 8.8% hits. AID 504332; further: potency means the concentration at half of the fitted maximal effect; on the % scale 0 is the no-effect control and ±100 the full control effect; nearly all actives have a fitted effect of over 75% in size
Target sequence (Q96KQ7 913-1193 limits assumed): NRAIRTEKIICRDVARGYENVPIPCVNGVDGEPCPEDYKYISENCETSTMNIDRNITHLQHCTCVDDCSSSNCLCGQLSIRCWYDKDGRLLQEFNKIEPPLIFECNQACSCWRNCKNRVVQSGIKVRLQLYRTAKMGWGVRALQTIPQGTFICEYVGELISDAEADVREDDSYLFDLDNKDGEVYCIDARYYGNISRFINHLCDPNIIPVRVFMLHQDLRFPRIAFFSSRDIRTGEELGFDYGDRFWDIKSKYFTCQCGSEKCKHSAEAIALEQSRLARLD
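G9a (20 nM) was preincubated 15 min with compound, then reacted 2 h at room temperature with 500 nM biotin-H3K9 peptide and 20 µM SAM. Monomethyl-H3K9 detected by AlphaScreen using anti-H3K9me1 antibody.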
Starred values were filed as active, the others as inactive; [ ] = dose if it differs, or a comment. Sampled rows, rich in hits. Any-hit rate of the full collection: about 12%. Unless noted, the call rests on the fitted dose curve; in most records, active means well fitted curve in the direction sought with a large enough effect; inconclusive means small, poorly fitted or top-dose-only effect, or another doubt; inactive means no such curve, though single readings can be large; an effect the other way counts as inactive or inconclusive.

What do the screens show for `NS(=O)(=O)c1ccc(Cc2ncc(C(F)(F)F)cc2Cl)s1`?
PI5P4K alpha inh: 8; JMJD2A Tudor inh: 1%; BAZ2B inh: 4%; HP1b chromo inh: 10%; PLK1 PBD block: 1%; G9a block: inconclusive

Results for CCn1c(-c2c(Cl)c(C)nn2C)n[nH]c1=S ?
PI5P4K alpha inh: -4; JMJD2A Tudor inh: 20µM*; BAZ2B inh: -5%; HP1b chromo inh: -2%; PLK1 PBD block: -6%; G9a block: 11µM*

How did CC(=Cc1ccccc1)C=C1SC(=S)N(CCCC(=O)Nc2ccc(C(=O)O)cc2)C1=O do in these assays?
PI5P4K alpha inh: inconclusive; PLK1 PBD block: 24µM*

What do the screens show for `COc1ccc(CCN(C)CC(O)COc2ccc(C(C)=O)cc2OC)cc1OC` (configuration not stated)?
PI5P4K alpha inh: 1; JMJD2A Tudor inh: 28µM*; BAZ2B inh: -30%; HP1b chromo inh: 79µM*; PLK1 PBD block: 1%; G9a block: 28µM*

How did O=C1Nc2ccc(Br)cc2/C1=C/c1ccc(C(=O)O)cc1 do in these assays?
BAZ2B inh: -23%; G9a block: inconclusive

Results for COc1ccc(NC(=O)N2c3ccccc3C(C)=CC2(C)C)cc1 ?
PI5P4K alpha inh: 0; JMJD2A Tudor inh: -24%[57.1 µM]; BAZ2B inh: -32%; HP1b chromo inh: -16%; PLK1 PBD block: -21%; G9a block: inconclusive

Results for Cc1ccccc1OCC(=O)NCC(=O)OCC(=O)c1ccc2c(c1)CCCC2 ?
JMJD2A Tudor inh: -13%[57.1 µM]; HP1b chromo inh: 10%[57 µM]

What do the screens show for `COC(=O)c1ccc(NC(=S)Nc2ccc(O)cc2)cc1`?
PI5P4K alpha inh: 3; JMJD2A Tudor inh: -8%; BAZ2B inh: -5%; HP1b chromo inh: 24%; PLK1 PBD block: inconclusive; G9a block: 50µM*

What do the screens show for `Cc1c(O)c(=O)ccn1Cc1ccccc1`?
PI5P4K alpha inh: 3; JMJD2A Tudor inh: -8%; BAZ2B inh: inconclusive; HP1b chromo inh: 52%; PLK1 PBD block: 5%; G9a block: 32µM*

How did CCOc1ccc(CCNC(=O)Cn2c(C)c3cnn(-c4ccccc4)c(=O)c3c2C)cc1 do in these assays?
JMJD2A Tudor inh: -3%; BAZ2B inh: 2%; HP1b chromo inh: 23%; G9a block: 4%[59 µM]

How did O=C(NCC(c1ccco1)N1CCc2ccccc21)c1ccccc1 (configuration not stated) do in these assays?
PI5P4K alpha inh: 2; JMJD2A Tudor inh: inconclusive; BAZ2B inh: inconclusive; HP1b chromo inh: -18%; PLK1 PBD block: 1%; G9a block: 50µM*

How did CC1(C)OC[C@@H]2O[C@@]3(C(=O)O)OC(C)(C)O[C@@H]3[C@@H]2O1 do in these assays?
G9a block: -24%[12.7 µM]

What do the screens show for `COc1ccccc1C(=O)Nc1cccc(NC(=O)c2ccccc2C)c1`?
PI5P4K alpha inh: -6; JMJD2A Tudor inh: inconclusive; BAZ2B inh: -7%; HP1b chromo inh: 20%; PLK1 PBD block: 21µM*; G9a block: 36%[59 µM]

Results for O=C1C(=O)c2ccccc2C(O)=C1CCCCl ?
PI5P4K alpha inh: 0; JMJD2A Tudor inh: -23%; BAZ2B inh: inconclusive; HP1b chromo inh: 36%; PLK1 PBD block: -2%

What do the screens show for `CN1CCN(CCCOc2ccc(-c3ccccc3)cc2)CC1`?
PI5P4K alpha inh: 2; JMJD2A Tudor inh: inconclusive; BAZ2B inh: -36%; HP1b chromo inh: 28%; PLK1 PBD block: 21µM*

What do the screens show for `Cc1onc(-c2ccc(Br)cc2)c1C(=O)Nc1ccc(Br)cc1F`?
JMJD2A Tudor inh: -13%; BAZ2B inh: 20%; HP1b chromo inh: 34%[57 µM]; G9a block: 50%[59 µM]

What do the screens show for `O=C(CN1C(=O)NC2(CCOc3ccccc32)C1=O)NCCc1ccccc1` (configuration not stated)?
PI5P4K alpha inh: -12; JMJD2A Tudor inh: -11%; HP1b chromo inh: 13%; PLK1 PBD block: 0%

High-throughput results from PubChem.
